In PubChem BioAssay (EPA / NIEHS) one finds outcome and AC50 data, which are given here for three compounds.

Read-out in assay [1]: Matrix Metallopeptidase 9 (MMP9), MMP9 (gene 4318)
Put plainly: BSK_KF3CT_MMP9: BioMAP Diversity Plus: KF3CT Assay for Matrix Metallopeptidase 9 (MMP9) Biomarker Activity (AID 2283074). As to conditions: primary human keratinocytes with fibroblasts; actives raise or lower the signal. In a few lines: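 ELISA read-out of MMP-9 at 24 h post-dosing in a co-culture of human skin keratinocytes and foreskin fibroblasts. Gain or loss of signal was fitted in both directions against DMSO.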

Read-out in assay [2]: urokinase plasminogen activator (uPA), PLAU (gene 5328)
Put plainly: BSK_KF3CT_uPA: BioMAP Diversity Plus: KF3CT Assay for urokinase plasminogen activator (uPA) Biomarker Activity (AID 2283075). As to conditions: primary human keratinocytes with fibroblasts; actives raise or lower the signal. An outline of the steps: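 Skin co-culture (keratinocytes + foreskin fibroblasts), human primary; 24 h post-dose; uPA by ELISA; gain/loss fit vs DMSO baseline.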

Read-out in assay [3]: CD40, CD40 (gene 958)
Put plainly: BSK_LPS_CD40: BioMAP Diversity Plus: LPS Assay for CD40 Biomarker Activity (AID 2283076). The note with it: primary human HUVEC with PBMC; actives raise or lower the signal. In a few lines: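 HUVEC plus PBMC co-culture stimulated with LPS; CD40 quantified by ELISA 24 h after compound dosing. Fitting was bidirectional relative to DMSO. SRB staining of parallel cultures flagged overt cytotoxicity.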

Read-out in assay [4]: E-selectin (Homo sapiens) (UniProt P16581)
Put plainly: BSK_LPS_Eselectin: BioMAP Diversity Plus: LPS Assay for Eselectin Biomarker Activity (AID 2283077). The note with it: primary human HUVEC with PBMC; actives raise or lower the signal. In a few lines: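 Human umbilical vein endothelial cells co-cultured with PBMC under LPS stimulation; cell-surface E-selectin measured by ELISA 24 h after dosing. Change in either direction versus DMSO, with SRB total-protein staining in parallel cultures for cytotoxicity.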

Read-out in assay [5]: Interleukin-8 (IL8), CXCL8 (gene 3576)
Put plainly: BSK_LPS_IL8: BioMAP Diversity Plus: LPS Assay for Interleukin-8 (IL8) Biomarker Activity (AID 2283078). As to conditions: primary human HUVEC with PBMC; actives raise or lower the signal. An outline of the steps:
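Human umbilical vein endothelial cells co-cultured with PBMC, LPS-stimulated, exposed to compound for 24 h. IL-8 quantified by ELISA; fitted in both directions against DMSO, with SRB total-protein staining of parallel cultures for cytotoxicity.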

Assay [6] can be described thus: BSK_LPS_SRB: Viability Assessment in the BioMAP Diversity Plus: LPS Assay (AID 2283079).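 Note: total protein by sulforhodamine B absorbance as a cytotoxicity measure; measured one day after compound addition.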 As to conditions: primary human HUVEC with PBMC. In a few lines:
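Co-culture of human umbilical vein endothelial cells and PBMC, read 24 h after dosing. Total protein by 0.1% SRB staining after 10% TCA fixation, absorbance at 560 nm; bidirectional fit against DMSO.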

Read-out in assay [7]: Monocyte Chemoattractant Protein-1 (MCP1), CCL2 (gene 6347)
Put plainly: BSK_LPS_MCP1: BioMAP Diversity Plus: LPS Assay for Monocyte Chemoattractant Protein-1 (MCP1) Biomarker Activity (AID 2283081). As to conditions: primary human HUVEC with PBMC; actives raise or lower the signal. An outline of the steps:
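Human umbilical vein endothelial cells co-cultured with PBMC, LPS-stimulated; secreted MCP-1 measured by ELISA 24 h after compound addition. Bidirectional curve fitting against DMSO baseline; SRB total-protein staining in parallel cultures for cytotoxicity.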

A short description of assay [8]: BSK_LPS_PGE2: BioMAP Diversity Plus: LPS Assay for Prostaglandin E2 (PGE2) Biomarker Activity (AID 2283082). As to conditions: primary human HUVEC with PBMC; actives raise or lower the signal. In a few lines: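 PGE2 release measured by ELISA in an LPS-activated co-culture of human umbilical vein endothelial cells and peripheral blood mononuclear cells, read at 24 h post-dosing. DMSO served as baseline for bidirectional curve fitting.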

Read-out in assay [9]: Macrophage colony-stimulating factor (MCSF), CSF1 (gene 1435)
Put plainly: BSK_LPS_MCSF: BioMAP Diversity Plus: LPS Assay for Macrophage colony-stimulating factor (MCSF) Biomarker Activity (AID 2283083). As to conditions: primary human HUVEC with PBMC; actives raise or lower the signal. An outline of the steps: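 HUVEC–PBMC co-culture, M-CSF measured by ELISA 24 h after chemical dosing. Fitted in both directions relative to DMSO as negative control; overt cytotoxicity assessed by SRB total-protein staining in parallel cultures.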

Read-out in assay [10]: Tissue Factor, F3 (gene 2152)
Put plainly: BSK_LPS_TissueFactor: BioMAP Diversity Plus: LPS Assay for Tissue Factor Biomarker Activity (AID 2283084). The note with it: primary human HUVEC with PBMC; actives raise or lower the signal. An outline of the steps: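 Human umbilical vein endothelial cells co-cultured with PBMC were dosed with compound. Cell-surface CD142 was measured by ELISA 24 h later. Activity was fitted bidirectionally against DMSO, with SRB total-protein staining in parallel cultures for cytotoxicity.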

Read-out in assay [11]: Tumor necrosis factor (Homo sapiens) (UniProt P01375)
Put plainly: BSK_LPS_TNFa: BioMAP Diversity Plus: LPS Assay for Tumour Necrosis Factor alpha (TNFa) Biomarker Activity (AID 2283085).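 For AC50: TNFa protein level quantified by ELISA in the co-culture.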 As to conditions: primary human HUVEC with PBMC; actives raise or lower the signal. In a few lines: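 TNFa was quantified by ELISA in LPS-activated co-cultures of human endothelial cells and PBMC, 24 h post-dosing. Both increases and decreases versus DMSO were fitted.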

Read-out in assay [12]: Vascular cell adhesion molecule 1 (VCAM1), VCAM1 (gene 7412)
Put plainly: BSK_LPS_VCAM1: BioMAP Diversity Plus: LPS Assay for Vascular cell adhesion molecule 1 (VCAM1) Biomarker Activity (AID 2283086). As to conditions: primary human HUVEC with PBMC; actives raise or lower the signal. An outline of the steps: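 VCAM-1 quantified by ELISA in an LPS-activated co-culture of human endothelial cells and peripheral blood mononuclear cells, read 24 h post-treatment. Fitted in both directions versus DMSO; parallel SRB staining flags overt cytotoxicity.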

Read-out in another assay: CD38, CD38 (gene 952)
Put plainly: BSK_SAg_CD38: BioMAP Diversity Plus: SAg Assay for CD38 Biomarker Activity (AID 2283087). As to conditions: primary human HUVEC with PBMC; actives raise or lower the signal. An outline of the steps: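 CD38 quantified by ELISA (fluorescence) in a superantigen-activated endothelial cell–PBMC co-culture at 24 h post-dose. Activity fitted in both directions relative to DMSO; parallel SRB and Alamar Blue cytotoxicity read-outs.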

Read-out in assay [13]: CD40, CD40 (gene 958)
Put plainly: BSK_SAg_CD40: BioMAP Diversity Plus: SAg Assay for CD40 Biomarker Activity (AID 2283088). As to conditions: primary human HUVEC with PBMC; actives raise or lower the signal. An outline of the steps:
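HUVEC plus PBMC co-culture, superantigen-activated, with CD40 read by ELISA 24 h after dosing. Curves fitted in both directions against DMSO. Overt cytotoxicity checked by parallel SRB total-protein staining.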

Read-out in the next assay: CD69, CD69 (gene 969)
Put plainly: BSK_SAg_CD69: BioMAP Diversity Plus: SAg Assay for CD69 Biomarker Activity (AID 2283089). The note with it: primary human HUVEC with PBMC; actives raise or lower the signal. In a few lines: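 Values derive from bidirectional fitting relative to DMSO vehicle. Cells: umbilical vein endothelium plus peripheral blood mononuclear cells, treated 24 h before fluorescent ELISA for CD69.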

Read-out in assay [14]: Monocyte Chemoattractant Protein-1 (MCP1), CCL2 (gene 6347)
Put plainly: BSK_SAg_MCP1: BioMAP Diversity Plus: SAg Assay for Monocyte Chemoattractant Protein-1 (MCP1) Biomarker Activity (AID 2283090). As to conditions: primary human HUVEC with PBMC; actives raise or lower the signal. In a few lines:
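Values derive from bidirectional fitting of ELISA-measured MCP1 against DMSO controls. Readings were taken 24 h after dosing human vascular endothelial cells co-cultured with peripheral blood mononuclear cells under superantigen stimulation.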

Read-out in assay [15]: E-selectin (Homo sapiens) (UniProt P16581)
Put plainly: BSK_SAg_Eselectin: BioMAP Diversity Plus: SAg Assay for Eselectin Biomarker Activity (AID 2283091). The note with it: primary human HUVEC with PBMC; actives raise or lower the signal. An outline of the steps: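 Human umbilical vein endothelial cells co-cultured with peripheral blood mononuclear cells, SAg system. E-selectin is measured by ELISA 24 h after dosing and fitted bidirectionally against DMSO. Cytotoxicity is checked by SRB staining of parallel cultures.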

Read-out in assay [16]: Monokine induced gamma interferon (MIG), CXCL9 (gene 4283)
Put plainly: BSK_SAg_MIG: BioMAP Diversity Plus: SAg Assay for Monokine induced gamma interferon (MIG) Biomarker Activity (AID 2283092). As to conditions: primary human HUVEC with PBMC; actives raise or lower the signal. In a few lines: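 Values reflect bidirectional fitting of ELISA-measured MIG against DMSO vehicle, taken 24 h after dosing of a co-culture of human umbilical vein endothelial cells and peripheral blood mononuclear cells.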

Assay [17] can be described thus: BSK_SAg_PBMCCytotoxicity: PBMC Cytotoxicity Assessment in the BioMAP Diversity Plus: SAg Assay (AID 2283093).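 Note: fitted both ways against DMSO so a hit may be loss or gain of signal.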 The note with it: primary human HUVEC with PBMC. An outline of the steps:
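PBMC viability by Alamar Blue reduction, fluorescence read at 546/580 nm after 6 h dye exposure. Cells were dosed 1 h before SEB plus TSST-1 activation (20 ng/mL final each), then held 90 h; endothelial/PBMC human co-culture.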

As usually defined, the AC50 is the concentration giving half of the maximal activity seen.

Calls of active or inactive are those of the source. Rule for the calls: active = hit-call score of the fitted dose curve at least 0.9, where 1 is the maximum; inactive = score below 0.9.

Tumor necrosis factor (Homo sapiens), sequence (P01375 whole entry, looked up): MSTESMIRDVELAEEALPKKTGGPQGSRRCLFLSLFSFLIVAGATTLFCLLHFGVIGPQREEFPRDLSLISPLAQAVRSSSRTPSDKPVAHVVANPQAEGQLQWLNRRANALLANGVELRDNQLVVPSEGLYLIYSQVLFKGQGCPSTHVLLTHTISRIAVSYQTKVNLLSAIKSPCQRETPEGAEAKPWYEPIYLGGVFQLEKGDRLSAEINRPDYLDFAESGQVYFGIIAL
E-selectin (Homo sapiens), sequence (P16581 whole entry, looked up): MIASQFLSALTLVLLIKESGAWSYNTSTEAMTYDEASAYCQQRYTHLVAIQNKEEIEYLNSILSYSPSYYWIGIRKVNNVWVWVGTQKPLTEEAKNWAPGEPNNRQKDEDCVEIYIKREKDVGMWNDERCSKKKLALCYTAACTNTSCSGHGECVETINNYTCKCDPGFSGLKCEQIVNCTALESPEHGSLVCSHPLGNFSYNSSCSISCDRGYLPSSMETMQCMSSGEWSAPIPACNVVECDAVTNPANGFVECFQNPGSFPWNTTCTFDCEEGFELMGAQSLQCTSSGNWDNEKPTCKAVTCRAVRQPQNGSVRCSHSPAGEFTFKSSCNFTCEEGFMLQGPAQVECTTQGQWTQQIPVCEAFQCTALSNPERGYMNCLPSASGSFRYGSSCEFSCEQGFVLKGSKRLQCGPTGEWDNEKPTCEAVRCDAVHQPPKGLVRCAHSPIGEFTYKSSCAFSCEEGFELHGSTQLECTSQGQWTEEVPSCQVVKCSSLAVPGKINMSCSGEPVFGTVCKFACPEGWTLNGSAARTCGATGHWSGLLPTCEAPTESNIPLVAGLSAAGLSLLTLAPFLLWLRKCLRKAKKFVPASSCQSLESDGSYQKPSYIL

Regarding `BrCCBr`, the outcome in assay [1] is “inactive”; in assay [2], “inactive”; with CD40, CD40 (gene 958) [3] it was “inactive”; in [4], “inactive”; in assay [5] it was “inactive”; in assay [6] it was “inactive”. The result in assay [7], in [8], in assay [9], in [10], in assay [11] and in assay [12] was inactive. In addition, the outcome with CD38, CD38 (gene 952) is “inactive”; with CD40, CD40 (gene 958) [13], “inactive”; with CD69, CD69 (gene 969), “inactive”; in assay [14], “inactive”; in assay [15], “inactive”; in assay [16] it was “inactive”. The result in assay [17] was inactive.
Turning to `ClC1(Cl)C2(Cl)C3(Cl)C4(Cl)C(Cl)(Cl)C5(Cl)C3(Cl)C1(Cl)C5(Cl)C24Cl` (configuration not stated), the outcome in [1] is “inactive”; in assay [2] it was “inactive”; with CD40, CD40 (gene 958) [3], “inactive”; in [4], “inactive”; in assay [5] it was “inactive”; in assay [6], “inactive”. The outcome in assay [7] is “inactive”; in [9], “inactive”; in assay [10] it was “inactive”; in assay [12] it was “inactive”; in the assay with CD38, CD38 (gene 952) it was “inactive”; with CD40, CD40 (gene 958) [13], “inactive”. In addition, the outcome with CD69, CD69 (gene 969) is “inactive”; in [14], “inactive”; in assay [15], “inactive”; in assay [16] it was “inactive”; in assay [17], “inactive”. For the same compound, the AC50 in [8] is 148 nM (active); in assay [11], 149 nM (active).
For `COC(=O)c1sccc1S(=O)(=O)NC(=O)Nc1nc(C)nc(OC)n1`, the outcome was “inactive” in assay [1]; “inactive” in assay [2]; “inactive” with CD40, CD40 (gene 958) [3]; “inactive” in [4]; “inactive” in [5]; “inactive” in assay [6]. The result in [7], in assay [8], in assay [9], in assay [10], in [11] and in assay [12] was inactive. Also, the outcome with CD38, CD38 (gene 952) was “inactive”; in the assay with CD40, CD40 (gene 958) [13] it was “inactive”; with CD69, CD69 (gene 969) it was “inactive”; in [14] it was “inactive”; in assay [15], “inactive”; in [16], “inactive”. The outcome in assay [17] was inactive.
